This is a sample that favours compounds with a hit; in the whole collection about 2.5% have one here.
p53ts 39C tox: p53ts cell cytotoxicity, nonpermissive temperature; H1299-p53A138V viability at 39C, ATP luminescence, 24 h; Potency, µM (series often up to 46.1 µM), without a hit: top-dose activity change, negative = cell killing, most hits filed as cytotoxic; hit rate 1.5% among 130,000; AID 902; further: nearly all actives have a fitted effect of over 55% in size
Luciferase inh: inhibitors of firefly luciferase; hit rate 2.2% among 72,000; Potency, µM (top dose mostly 57.1 µM), without a hit: at the top dose activity change, negative = inhibition, actives largely listed as inhibitors; purified firefly luciferase, luminescence, 8 min; AID 411; further: nearly all actives have a fitted effect of over 40% in size
Target sequence (P08659 whole entry, looked up): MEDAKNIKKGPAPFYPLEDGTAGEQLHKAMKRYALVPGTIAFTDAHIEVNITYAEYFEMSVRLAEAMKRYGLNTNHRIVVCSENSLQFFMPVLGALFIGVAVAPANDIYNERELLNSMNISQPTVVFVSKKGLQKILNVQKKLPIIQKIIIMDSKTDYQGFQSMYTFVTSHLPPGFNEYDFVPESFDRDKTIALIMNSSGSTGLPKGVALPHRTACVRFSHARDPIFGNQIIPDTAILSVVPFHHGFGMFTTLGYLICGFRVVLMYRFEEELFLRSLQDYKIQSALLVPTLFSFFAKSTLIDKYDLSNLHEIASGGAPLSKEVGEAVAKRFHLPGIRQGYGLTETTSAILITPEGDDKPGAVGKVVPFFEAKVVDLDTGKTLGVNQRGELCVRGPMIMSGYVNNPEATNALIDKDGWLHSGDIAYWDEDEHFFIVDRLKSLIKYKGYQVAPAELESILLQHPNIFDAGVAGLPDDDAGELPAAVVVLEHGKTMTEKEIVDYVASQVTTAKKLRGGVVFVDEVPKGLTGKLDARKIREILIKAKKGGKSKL
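Substrate buffer containing 10 uM ATP (pH 7.2 imidazole, Mg2+, KCl, detergent, BSA) is dispensed, compound pinned in, then luciferase/luciferin detector mix added. After 8 min at ambient temperature, light output is measured.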
p53ts 32C kill: p53ts cell cytotoxicity, permissive temperature | Potency, µM (top dose mostly 46.1 µM), for the others: at the highest dose activity change, negative = cytotoxicity, most hits filed as cytotoxic | AID 924 | H1299-p53A138V at 32C, ATP luminescence viability, 24 h | hit rate 0.93% among 130,000;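 further: 0% = DMSO and -100% = full killing by reference compound; nearly all actives have a fitted effect of over 55% in size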
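Cells: H1299 p53ts (A138V), 600/well, pre-incubated 16–30 h at 37C. Cpd up to 46 uM, 24 h, 32C. Readout: ATPlite luminescence, 20 min RT. Normalization: DMSO vs tamoxifen 100 uM. AC50 by Hill equation.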
An asterisk follows results filed as active; ? = inconclusive; . = not tested or not shown; [ ] = another dose, or the depositor's remark. The call rests on the fitted dose curve; in most records, active means well fitted curve in the direction sought with a large enough effect; inconclusive means small, poorly fitted or top-dose-only effect, or another doubt; inactive means no such curve, though single readings can be large; an effect the other way counts as inactive or inconclusive. Unless noted, on the % scale 0 is the no-effect control and ±100 the full control effect; potency means the concentration at half of the fitted maximal effect.

SMILES	p53ts 39C tox	Luciferase inh	p53ts 32C kill
CCOc1ccc(NC(=O)c2nn(C)cc2Br)cc1	.	10µM*	.
N#CCC(=O)N1CCn2c1nc1ccccc12	-11.1%	-35.2%	-3.4%
COc1ccc(Cl)cc1NC(=O)Cn1c(=O)n(Cc2ccco2)c(=O)c2ccc(C(=O)NC3CCCC3)cc21	4.5%	.	-0.1%
O=C(NCc1ccccc1)c1ccc(Cc2nc3ccccc3[nH]2)cc1	-9.7%	.	-5.2%
O=C(CSc1ccc(-c2ccc(F)cc2)nn1)N1CCCCC1	-13.9%	-4.2%	-2.0%
O=S(=O)(c1cccc(Cl)c1)N1CCCC1	1.9%	1.7%	10.1%
COc1cccc(-c2cn3c(n2)sc2cc(C(=O)NCCCc4ccccc4)ccc23)c1	-6.8%	.	-4.7%
Cc1n[nH]c(C)c1-c1nc2ccccc2[nH]1	-0.6%	0.2%	1.5%
NC[C@@H]1O[C@@H](O[C@H]2[C@@H](O)[C@H](O[C@@H]3[C@H](O)[C@H](N)C[C@H](N)[C@H]3O[C@@H]3O[C@@H](CO)[C@H](O)[C@H](O)[C@@H]3N)O[C@H]2CO)[C@H](N)[C@H](O)[C@@H]1O	4.1%	2.3%	-9.8%
Cc1ccc(NC(=O)c2sc3nc(-c4cccs4)ccc3c2N)cc1F	-18.7%	.	-6.9%
O=C(/C=C/NCC(=O)c1ccccc1)c1ccc(Br)cc1	-11.3%	.	.
Cc1c(C)c2cc3c(c(C)c2oc1=O)OCN(CCc1ccccc1)C3	-8.9%	.	2.8%
CC(=O)O[C@H]1CC[C@@]2(C)[C@@H](CC[C@@]3(C)[C@H]2C(=O)C=C2[C@H]4C[C@](C)(C(=O)OCCN5CCCCC5)CC[C@]4(C)CC[C@@]23C)C1(C)C	.	2.5%[11.4 µM]	.
ClC1=C(Cl)C(Cl)(Cl)C(Cl)=C1Cl	3.0%	.	-1.9%[1.84 µM]
Cc1cc([N+](=O)[O-])c(C)c(Br)c1C	-6.6%[9.22 µM]	1.6%[11.4 µM]	-0.3%[9.22 µM]
CCS(=O)(=O)N1CCc2cc(C(=O)Nc3cc(OC)c(Cl)cc3OC)ccc21	-31.1%	.	-5.6%
O=C(Nc1ccc(N2CCOCC2)c(Cl)c1)c1ncn[nH]1	?	20µM*	?
CCOc1cccc2sc(N(Cc3cccnc3)C(=O)c3ccco3)nc12	-13.2%	.	-3.0%
Cc1csc(NC(=O)c2ccccc2O)n1	?	25.1µM*	?
CCc1ccc(Oc2cc(C)nc(N)n2)cc1	3.3%	.	9.6%
COc1cccc(N2CCN(C(=O)Cn3ncc4c3-c3ccccc3OC4)CC2)c1	?	.	-3.3%
Cc1nc2ccc(NC(=O)Cc3cccs3)cc2s1	10µM*	25.1µM*	15.8µM*
O=C(c1cc(Br)ccc1O)c1cc(Br)ccc1O	-7.0%[9.22 µM]	6.7%[11.4 µM]	6.6%[9.22 µM]
O=C(COc1ccc(Cl)cc1Cl)NC(=O)N1CCCCC1	?	-24.3%	12.6µM*
COc1ccc2c(c1OC)C(Cc1ccccc1)N1CCc3cc4c(cc3C1=C2)OCO4 (stereo not drawn)	-12.3%	.	-3.1%
SMILES	p53ts 39C tox	Luciferase inh	p53ts 32C kill
O=C(Nc1c(-c2ccccc2)nc2ccccn12)c1ccco1	-3.5%	-1.1%	13.3%
Cc1ccc(CNc2ncnc3c2nc2n3CCCC2)cc1	.	.	-14.1%
N#CCCn1c(=O)cnc2cnc(Oc3cccc(Cl)c3)nc21	21.0%	1.6%[11.4 µM]	0.0%
Cc1ccc(-c2nc3ccccc3[nH]2)cc1NC(=O)COc1ccccc1[N+](=O)[O-]	7.94µM*	.	15.8µM*
O=C(/C=C\c1ccc(O)c(O)c1)O[C@H]1C[C@@](O)(C(=O)O)C[C@H](O)[C@@H]1O	.	-0.6%[11.4 µM]	.
O=C(/C=C\Nc1ccccn1)c1ccccc1	?	3.16µM*	10µM*
COc1ccccc1-c1cc(C(F)(F)F)nc(S(=O)(=O)CCCC(=O)N2CCOCC2)n1	?	1.2%	?
Cc1ccc(NC(=O)c2ccccc2)s1	7.94µM*	7.94µM*	3.98µM*
O=C(Cn1c(=O)n(Cc2nc(-c3ccccc3)no2)c(=O)c2cc3c(cc21)OCO3)Nc1cccc(C(F)(F)F)c1	2.7%	.	2.9%
c1ccc(-c2cc(CSc3nc4ccccc4[nH]3)on2)cc1	-0.8%	0.6%	3.1%
Cc1cc2nn(-c3ccccc3)nc2cc1NC(=O)c1cccs1	?	15.8µM*	?
CNc1nc(N2CCc3ccccc32)ncc1F	?	15.8µM*	?
NNC(=O)c1ccc(OCc2nc3ccccc3[nH]2)cc1	-0.6%[9.22 µM]	-3.6%[11.4 µM]	-4.8%[9.22 µM]
CCSc1nnc(-c2ccc(Cl)cc2Cl)o1	-17.9%	?	-26.6%
CCOC(=O)c1ccc(-c2ccc(/C=C(\C#N)C(=O)Nc3cccc(C)c3)o2)cc1	-8.6%	.	0.3%
COc1ccc2c(c1OC)C(=O)N(c1cccc(C(F)(F)F)c1)C2	?	12.6µM*	?
COc1ccccc1N1CCN(CC(O)COc2ccc(C)cc2C(C)(C)C)CC1 (stereo not drawn)	25.1µM*	.	-24.5%
COc1ccc(CNc2ncnc3ccc(-c4ccc(N(C)C)cc4)cc23)c(OC)c1	8.5%	0.8%[2.29 µM]	5.6%
Cc1cc(C(=O)CN2C(=O)c3ccccc3S2(=O)=O)c(C)n1-c1ccccc1	7.94µM*	7.94µM*	12.6µM*
COc1ccc(C(=O)Nc2c(C(=O)c3ccccc3)oc3ccccc23)cc1	-20.5%	.	-10.5%
O=C(/C=C/Nc1ccccc1Br)c1ccccn1	1.26µM*	0.1µM*	0.794µM*
O=C1[C@H]2[C@H]3[C@H](O)[C@H](O)C/C(=N/OCc4ccccc4)[C@H]3CC[C@@H]2C(=O)N1C1CCCCC1	10.3%[9.22 µM]	-0.7%[11.4 µM]	-2.3%[9.22 µM]
C=CCNc1nc2c3ccccc3n(C(C)=O)c2s1	-21.0%	20µM*	-23.2%
COc1ccccc1-c1nc(-c2ccc(Br)cc2)no1	?	12.6µM*	-23.2%
O=C(c1ccc(Cl)cc1)N1CCCCC(Sc2nnc(-c3ccc4c(c3)OCO4)o2)C1=O (stereo not drawn)	?	12.6µM*	7.94µM*
SMILES	p53ts 39C tox	Luciferase inh	p53ts 32C kill
COCCCNC(=O)c1oc2c(c1C)-c1nn(Cc3cccc(Cl)c3)cc1CC2	?	.	19.5%
c1ccc(-c2cc(-c3nc(-c4ccccn4)no3)c3ccccc3n2)cc1	-18.6%	-5.0%	-27.6%
CCOc1ccc(C2=C(C(C)=O)Sc3nnc(C)n3N2C(C)=O)cc1	-34.4%	.	-2.6%
COc1ccccc1NS(=O)(=O)c1cc(C(=O)O)ccc1F	5.2%	.	4.7%
COc1ccc(NC(=O)c2ccco2)cc1NC(=O)c1ccc(C)c(C)c1	-29.1%	.	-14.7%
CC(=O)OC[C@@H]1O[C@@H](O/N=C2/C[C@@H](O)[C@@H](O)[C@@H]3[C@@H]4C(=O)N(Cc5ccccc5)C(=O)[C@H]4CC[C@H]23)[C@H](OC(C)=O)[C@H](OC(C)=O)[C@@H]1OC(C)=O	-0.2%[9.22 µM]	-0.6%[11.4 µM]	3.6%[9.22 µM]
CCOc1ccc2nc(N3CCCC(C(=O)NCCCOC)C3)sc2c1 (stereo not drawn)	10µM*	.	?
CCCSc1ncc(Cl)c(C(=O)N(Cc2ccccc2)c2ccc(OC)cc2)n1	-7.8%	.	6.1%
CNC(=O)c1cc(C)c(-c2ccccc2)s1	-4.7%	-2.7%	-2.9%
Cc1cc(C)c(NC(=O)NC(=O)c2cccc(F)c2)c(C)n1	1.5%	-1.3%	8.8%
CCOc1ccc(NC(=O)c2ccc(N)cc2)cc1	12.6µM*	12.6µM*	12.6µM*
Nc1nc(Nc2cccc(C(F)(F)F)c2)sc1C(=O)c1ccccc1	5.9%	.	-5.7%
O=C(NCCCN1CCOCC1)c1ccc(Cc2nc3ccccc3[nH]2)cc1	-0.1%	.	3.0%

Compound activity as filed in PubChem BioAssay.
